# In PubChem BioAssay (NCI):
# About 83,000 compounds went through this panel and 20% of them were active in at least one assay; those are over-represented in the sample as a whole.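 Treatment: one concentration, 48 hours, 96-well format. Scoring: percent growth, with anything below 10 considered active.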 Unmarked numbers belong to inactive results. Activity calls are given as the source filed them.
# Test system: MDA-MB-468 breast
# Experiment: NCI-60 one-dose screen, 48 h (100 = growth as untreated, 0 = no growth, -100 = all killed)
# Details: 10 µM unless noted
row,Structure (SMILES),growth
1,COc1c(Cl)cc(Cl)cc1Cl,110%
2,O=C(/C=C\c1ccccc1Cl)c1ccccc1,87.5%
3,CCN(CC)CCCNc1c2ccc(Cl)cc2nc2ccc(OC)cc12,-34.6% (active)
4,O=C(CCC(=O)N/N=C/c1ccccc1O)N/N=C/c1ccccc1O,62.8%
5,COc1cc(C(=C2O[C@@H]([C@H]3COC(C)(C)O3)[C@H]3OC(C)(C)O[C@@H]23)c2cc(OC)c(OC)c(OC)c2)cc(OC)c1OC,106%
6,COc1cccc(C2=NN3C(C2)c2ccccc2OC3c2ccc(/C=C3\SC(=O)NC3=O)cc2)c1 (stereo not given),102%
7,CO[C@H]1/C=C(/C)CCC[C@H](C)[C@H](O)[C@@H](C)C(=O)C(C)(C)[C@@H](O)CC(=O)O[C@@H]1/C(C)=C/c1csc(C)n1,-23.3% (active)
8,O=C1Nc2cc(Cl)ccc2/C1=C\c1ccc(OCc2ccccc2)cc1,98.5%
9,COc1ccc(/C=C/C(=O)Nc2cc(/C=C\c3cc(OC)c(OC)c(OC)c3)cc(OC)c2OC)cc1OC,17.5%
10,CCCCCCNC(=O)Oc1ccc(/C(=C(/C)c2ccc(Cl)cc2)c2ccc(OCCN3CCCCCC3)cc2)cc1,35.9%
11,COc1ccc(-c2ccccc2)cc1-c1c(Nc2cc(Cl)cc(Cl)c2O)c(=O)c1=O,-3.49% (active)
12,Nc1cc(N)c2cccnc2c1O,48.2%
13,Cc1cn(-c2cc(NC(=O)c3cncc(C#Cc4c(N)ncc5ccc(F)cc45)c3)cc(C(F)(F)F)c2)cn1,50.8%
14,CC(C)c1cc(CNc2nc(Nc3cc(C4CC4)[nH]n3)cc(N3CCN(C)CC3)n2)on1,-34.8% (active)
15,Cc1ccccc1NC(=O)c1sc2nc(C)c(C(C)O)cc2c1N (stereo not given),39.5%
16,O=S(=O)(CC(O)(c1ccccc1)c1ccccc1)CC(O)(c1ccccc1)c1ccccc1,77.4%
17,COc1ccc2c(c1)C(=O)/C(=C/c1ccc([N+](=O)[O-])s1)O2,-22.9% (active)
18,CN(C)CCCN1c2ccccc2CCc2ccc(Cl)cc21,-21.6% (active)
19,CC(C)Cc1nc(Nc2ccccc2)[nH]c(=O)c1C#N,14.5%
20,Nc1c2c(nc3ccc(Cl)cc13)CC(c1ccc(O)cc1)CC2=O (stereo not given),18%

row,Structure (SMILES),growth
1,O=C1C(=O)c2c(ccc3ccccc23)-c2ccccc21,-79.9% (active)
2,CCOC(=O)c1c(C)nc2c(c1N)C(=O)C(=O)N2Cc1ccc(OC)cc1,95%
3,CC1=NN(c2ccccc2)C(=O)C1C(=O)c1ccccc1 (stereo not given),83.4%
4,O=C(/C=C/CN1CCOCC1)Nc1cc2c(Nc3ccc(F)c(Cl)c3F)ncnc2cc1OCCOC(F)F,-17.6% (active)
5,O=C1NC(=O)/C(=C\c2ccccc2)C2=C1CCCC2,95.3%
6,Cc1nc(S(=O)(=O)c2ccccc2)c(S(=O)(=O)Cc2ccc([N+](=O)[O-])cc2)o1,78.1%
7,COc1ccc(-c2cc(/C=C/C(=O)c3cc(OC)c(OC)c(OC)c3)[nH]n2)cc1OC,-63.8% (active)
8,c1ccc(CN2COc3c(ccc4c3OCN(Cc3ccccc3)C4)C2)cc1,0.865% (active)
9,O=C(Cn1nnc2ccccc21)N/N=C/c1ccccc1F,90.8%
10,O=C1/C(=C\c2ccc(F)cc2)CN(C(=O)c2ccccc2F)C/C1=C\c1ccc(F)cc1,-74% (active)
11,O=C1NC(=O)c2c1c1c3ccccc3[nH]c1c1oc3ccc(F)cc3c21,8.7% (active)
12,CC(=O)n1cc([C@H]2CC[C@H](c3cn(C(C)=O)c4ccccc34)c3c2[nH]c2ccccc32)c2ccccc21,92.9%
13,CCOC(=O)c1cc(C(=O)c2ccc(OC)cc2)n2ccc(/C=C/c3cc[n+](CC(=O)c4ccc(OC)cc4)cc3)cc12,-38.2% (active)
14,CCc1nc2cc(/C=C/C(=O)NO)ccc2c(=O)n1CCc1ccc(OC)cc1,14.1%
15,COc1cc(OC)cc(C2C3=C(COC3=O)Nc3cc(OC)ccc32)c1 (stereo not given),-8.19% (active)
16,CCCCCCn1c(-c2ccc(C(=O)O/N=C(\N)c3ccc(OC)cc3)cc2)nc(-c2ccccc2)c1-c1ccccc1,-6.91% (active)
17,O=[N+]([O-])C1CC2C=CC1C2 (stereo not given),99.5%
18,OCCNCCCOc1ccc2ncnc(Nc3ccc(Oc4cccc(C(F)(F)F)c4)c(Cl)c3)c2c1,-64.6% (active)
19,Cc1cc(N2CCOCC2)nc(N(CCCNc2ccnc3cc(Cl)ccc23)Cc2ccco2)n1,21.7%
20,CCOC(=O)c1sc2ncc(-c3ccc(OC)cc3)n2c1C,103%
